This is part of a sample that, as a whole, favours compounds with a hit. Of some 83,000 tested, about 20% had one in any assay.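 Percent growth is the endpoint: 0 to 100 indicates growth inhibition (40 means 60% inhibition), 0 means no net growth, and negative values indicate cell death.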 The source made the active and inactive calls. The calls were made as follows: active = growth percent below 10; inactive = the rest.
Key:
Assay in all cases: NCI-60 one-dose screen, 48 h (100 = growth as untreated, 0 = no growth, -100 = all killed)
Conditions in all cases: 10 µM
T-47D breast = system: T-47D breast
BT-549 breast = system: BT-549 breast
MDA-MB-435 melanoma = system: MDA-MB-435 melanoma
SW-620 colon = system: SW-620 colon
MCF7 breast = system: MCF7 breast
HCT-116 colon = system: HCT-116 colon
HCC-2998 colon = system: HCC-2998 colon
KM12 colon = system: KM12 colon

Measured: growth

CCCCC(CC#N)(CCC)CCC
inactive: T-47D breast 100% | BT-549 breast 98.5% | MDA-MB-435 melanoma 99.4% | SW-620 colon 108% | MCF7 breast 98.4% | HCT-116 colon 106% | HCC-2998 colon 96.3% | KM12 colon 107%

COc1ccc(Cn2cc3c(c2-c2cc(OC)c(OC)c(OC)c2)CCc2cnoc2-3)cc1N
active: MDA-MB-435 melanoma -37% | HCT-116 colon 0.095% | HCC-2998 colon -9.27% | KM12 colon 1.77%
inactive: T-47D breast 43.4% | BT-549 breast 26.3% | SW-620 colon 20.4% | MCF7 breast 16%

CCCN(CCC)CCCNC(=O)c1cc2c(-c3ccc(OC)c(OC)c3)nn(C)c2s1
active: MDA-MB-435 melanoma -24.5% | KM12 colon 6.62%
inactive: T-47D breast 24.5% | BT-549 breast 13.7% | SW-620 colon 10.8% | MCF7 breast 11.2% | HCT-116 colon 13.7% | HCC-2998 colon 67.2%

COc1cccc(C(=O)NNc2nc(N3CCN(C4CCCCC4)CC3)nc(N3CCN(C(c4ccccc4)c4ccccc4)CC3)n2)c1
inactive: T-47D breast 29% | BT-549 breast 55.5% | MDA-MB-435 melanoma 35% | SW-620 colon 39% | MCF7 breast 11.2% | HCT-116 colon 19% | HCC-2998 colon 42% | KM12 colon 23.6%

Cc1ccc(C(=O)O)c(N)c1C
inactive: T-47D breast 94.5% | BT-549 breast 94.3% | MDA-MB-435 melanoma 105% | SW-620 colon 104% | MCF7 breast 92.6% | HCT-116 colon 92% | HCC-2998 colon 106% | KM12 colon 95%

C=CCN1C(=O)/C(=C\c2ccc3c(c2)CCC3)SC1=S
inactive: T-47D breast 91.5% | BT-549 breast 93.5% | MDA-MB-435 melanoma 109% | SW-620 colon 104% | MCF7 breast 103% | HCT-116 colon 99.8% | HCC-2998 colon 106% | KM12 colon 104%

c1ccc(CNc2nc(Nc3ccc(-c4nc5ccccc5[nH]4)cc3)c3cn[nH]c3n2)cc1
active: T-47D breast -30.6% | BT-549 breast -24.8% | MDA-MB-435 melanoma -6.74% | SW-620 colon 7.33% | MCF7 breast 1.71% | HCT-116 colon -54.5% | HCC-2998 colon -5.53% | KM12 colon 9.4%

Nc1c(C(=O)Nc2ccccc2F)sc2nc3c(cc12)C(=O)CCC3
inactive: T-47D breast 40.2% | BT-549 breast 59.8% | SW-620 colon 30% | MCF7 breast 22.9% | HCT-116 colon 32% | HCC-2998 colon 43.8% | KM12 colon 24.6%
active: MDA-MB-435 melanoma -25.9%

COc1ccc(-c2cc(=O)n(-c3nc4ccccc4[nH]3)[nH]2)cc1OC
inactive: T-47D breast 94.5% | BT-549 breast 76.2% | MDA-MB-435 melanoma 50.6% | SW-620 colon 77.8% | MCF7 breast 74.4% | HCT-116 colon 74.6% | HCC-2998 colon 102% | KM12 colon 105%

O=C(/C=C/c1ccc(Cl)cc1)c1ccc(Br)cc1
inactive: T-47D breast 79.7% | BT-549 breast 102% | MDA-MB-435 melanoma 99.1% | SW-620 colon 102% | MCF7 breast 26.3% | HCT-116 colon 75.5% | HCC-2998 colon 95% | KM12 colon 93.8%

N#CCC1CCCC1
inactive: T-47D breast 101% | BT-549 breast 112% | MDA-MB-435 melanoma 91.2% | SW-620 colon 104% | MCF7 breast 92.8% | HCT-116 colon 99.8% | HCC-2998 colon 104% | KM12 colon 110%

Cc1cc(O)c(C2=NN(c3ccc(S(N)(=O)=O)cc3)C(c3ccc(N(C)C)cc3)C2)c(C)c1Cl (centres undefined)
inactive: T-47D breast 37% | BT-549 breast 95.7% | MDA-MB-435 melanoma 69.3% | SW-620 colon 72.2% | MCF7 breast 37.2% | HCT-116 colon 41.1% | HCC-2998 colon 94.1% | KM12 colon 62.4%

Cc1cnc(C=O)c2cccc([N+](=O)[O-])c12
inactive: T-47D breast 82.3% | BT-549 breast 88.5% | MDA-MB-435 melanoma 106% | SW-620 colon 47.4% | MCF7 breast 75.8% | HCT-116 colon 17.5% | HCC-2998 colon 101% | KM12 colon 99.2%

CCOC(=O)c1c(C(F)(F)F)n([O-])c2ccc(OC)cc2[n+]1=O
inactive: T-47D breast 12% | MDA-MB-435 melanoma 23.6% | SW-620 colon 30.2% | MCF7 breast 31.9% | HCT-116 colon 29.4% | HCC-2998 colon 43.8% | KM12 colon 43.7%
active: BT-549 breast -3.39%

FC(F)(F)c1ccc(-c2nc(-c3nc4cc(Cl)c(Cl)cc4[nH]3)c3ccccn23)cc1
inactive: T-47D breast 61.6% | BT-549 breast 88.2% | MDA-MB-435 melanoma 73.4% | SW-620 colon 80% | MCF7 breast 48% | HCT-116 colon 33.8% | HCC-2998 colon 83% | KM12 colon 52.8%

COC1OC2COC(c3ccccc3)OC2C(=O)C1NC(=O)c1ccccc1 (centres undefined)
inactive: T-47D breast 98.6% | BT-549 breast 107% | MDA-MB-435 melanoma 96.4% | SW-620 colon 88.2% | MCF7 breast 99.6% | HCT-116 colon 99% | HCC-2998 colon 92.9% | KM12 colon 96.7%

CCOC(=O)Nc1ccc2c(c1)C(=O)N(CC)c1ccccc1O2
active: MDA-MB-435 melanoma -17.1% | HCT-116 colon 9.54%
inactive: T-47D breast 73.4% | BT-549 breast 26.2% | SW-620 colon 32.7% | MCF7 breast 14.2% | HCC-2998 colon 18.2% | KM12 colon 14.7%

CCOC(=O)c1cc(-c2ccccc2)nc(N)n1
inactive: T-47D breast 114% | BT-549 breast 103% | MDA-MB-435 melanoma 102% | SW-620 colon 103% | MCF7 breast 87.6% | HCT-116 colon 104% | HCC-2998 colon 109% | KM12 colon 110%

COc1cccc(C2(C)Nc3ccccc3-c3nc4ccccc4n32)c1 (centres undefined)
inactive: T-47D breast 98.5% | BT-549 breast 108% | MDA-MB-435 melanoma 104% | SW-620 colon 108% | MCF7 breast 103% | HCT-116 colon 106% | HCC-2998 colon 106% | KM12 colon 108%

O=C(CCCC(=O)N/N=C/c1cc(Cl)ccc1O)N/N=C\c1cc(Cl)ccc1O
inactive: T-47D breast 24.1% | BT-549 breast 29.2% | MDA-MB-435 melanoma 45.1% | SW-620 colon 30.9% | MCF7 breast 14.3% | HCT-116 colon 24.7% | HCC-2998 colon 29.2% | KM12 colon 27.8%

Cc1cc(C)c(C(=O)OC(C)CNC2CCCCC2)c(C)c1 (centres undefined)
inactive: T-47D breast 100% | BT-549 breast 92.4% | MDA-MB-435 melanoma 90.8% | SW-620 colon 100% | MCF7 breast 97.8% | HCT-116 colon 86.3% | HCC-2998 colon 103% | KM12 colon 98.2%

CCOC(=O)c1cc2c(n1Cc1cc(OC)cc(OC)c1)-c1oncc1CC2
active: MDA-MB-435 melanoma -37%
inactive: T-47D breast 54.8% | BT-549 breast 39.5% | SW-620 colon 34.9% | MCF7 breast 16.6% | HCT-116 colon 14.2% | HCC-2998 colon 19.4% | KM12 colon 19.5%

CCCCCCN=C(N)CCCCCCCCCCC(N)=NCCCCCC
inactive: T-47D breast 12.2% | BT-549 breast 39.4% | MDA-MB-435 melanoma 38.9% | SW-620 colon 22.4% | MCF7 breast 14.9% | HCT-116 colon 16.5% | HCC-2998 colon 35.7% | KM12 colon 34.8%

COc1ccc(Cn2cc3c(c2-c2ccccc2)CC(C)(C)c2cnoc2-3)cc1
active: MDA-MB-435 melanoma -16.6%
inactive: T-47D breast 30.7% | BT-549 breast 46.2% | SW-620 colon 13.6% | MCF7 breast 17.1% | HCT-116 colon 22.9% | HCC-2998 colon 77.4% | KM12 colon 29.1%

Cn1c(=O)c2[nH]c(C(O)c3ccc(Cl)cc3)nc2n(C)c1=O (centres undefined)
inactive: T-47D breast 101% | BT-549 breast 93.6% | MDA-MB-435 melanoma 101% | SW-620 colon 89.5% | MCF7 breast 96.6% | HCT-116 colon 95% | HCC-2998 colon 97.8% | KM12 colon 97.3%

N#CN1CC[C@H](C(=O)Nc2ncc(-c3ccccc3)s2)C1
active: T-47D breast -44% | BT-549 breast -5.31% | MDA-MB-435 melanoma 0.958% | SW-620 colon 5.19% | MCF7 breast 3.54% | HCT-116 colon -3.16% | HCC-2998 colon -11.1% | KM12 colon -6.3%

CC(C)CCN(CCCNc1c2c(nc3cc(Cl)ccc13)CCCC2)CCC(C)C
inactive: T-47D breast 61.7% | BT-549 breast 87% | MDA-MB-435 melanoma 86.2% | SW-620 colon 55.1% | MCF7 breast 40% | HCT-116 colon 31.8% | HCC-2998 colon 90.1% | KM12 colon 73.1%

CCOC(=O)Cn1nnc(-c2ccc(OCc3ccccc3F)cc2)n1
inactive: T-47D breast 72.6% | BT-549 breast 96.9% | SW-620 colon 83.3% | MCF7 breast 75.8% | HCT-116 colon 80.1% | HCC-2998 colon 100% | KM12 colon 75.6%
active: MDA-MB-435 melanoma -2.38%

O=C(NCCc1nccs1)c1cnc2c(S)cccc2c1
active: SW-620 colon 4.05% | MCF7 breast -3.22% | HCT-116 colon 2.16%
inactive: T-47D breast 10.8% | BT-549 breast 48.1% | MDA-MB-435 melanoma 26.4% | HCC-2998 colon 35.5% | KM12 colon 19.6%

Cc1cc2cc3c(=O)[nH]c(=O)cc-3n(CC(O)C(O)C(O)CO)c2cc1C (centres undefined)
inactive: T-47D breast 95.1% | BT-549 breast 104% | MDA-MB-435 melanoma 104% | SW-620 colon 89.8% | MCF7 breast 101% | HCT-116 colon 101% | HCC-2998 colon 109% | KM12 colon 108%

O=C(NC1CCN(Cc2ccccc2)CC1)c1cc(-c2ccncc2)nc2ccc(Cl)cc12
active: HCT-116 colon 9.97%
inactive: T-47D breast 29.8% | BT-549 breast 35.4% | MDA-MB-435 melanoma 28% | SW-620 colon 23.5% | MCF7 breast 17.7% | HCC-2998 colon 44.4% | KM12 colon 26.1%

COC(=O)[C@]12CC[C@@H](C)[C@H](C)[C@@H]1C1=CC[C@@H]3[C@@]4(C)C[C@@H](O)[C@H](O)[C@@](C)(CO)[C@@H]4[C@H](O)C[C@@]3(C)[C@]1(C)CC2
active: T-47D breast -47.1% | BT-549 breast -66.1% | MDA-MB-435 melanoma -66.9% | SW-620 colon -54.1% | MCF7 breast -24.3% | HCT-116 colon -82.3% | HCC-2998 colon -89.2% | KM12 colon -74.2%

CCN(CC)c1ccc(/C=C/C2=[N+](C)c3ccccc3C2(C)C)c(C)c1
active: T-47D breast -0.932% | BT-549 breast -13.2% | MDA-MB-435 melanoma -13.7% | MCF7 breast 3.87% | HCT-116 colon 5.94% | KM12 colon -34.7%
inactive: SW-620 colon 18.7% | HCC-2998 colon 23.3%
